# Measured values: the supplement of paper PMC8728848
# Shown is part of a subset that was picked to be rich in the strongest signals.
# B1: Clec2 (Mus musculus), Q9JL99 (protein)
# chain: MQDEDGYITLNIKPRKQALSSAEPASSWWRVMALVLLISSMGLVVGLVALGIMSVTQQKYLLAEKENLSATLQQLAKKFCQELIRQSEIKTKSTFEHKCSPCATKWRYHGDSCYGFFRRNLTWEESKQYCTEQNATLVKTASQSTLDYIAERITSVRWIGLSRQNSKKDWMWEDSSVLRKNGINLSGNTEENMNCAYLHNGKIHPASCKERHYLICERNAGMTRVDQLL
# How the values were obtained:
# Assay in all cases: glycan array binding signal (z-score within array); higher = stronger binding
# Conditions in all cases: glycan notation: IUPAC condensed, linker removed
# [1] = biological target: Fuc(a1-2)Gal(b1-3)GalNAc(b1-3)Gal
# Outline: (§1)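 The binding signal is a Z-score computed within each array. Data were drawn from 3228 arrays in the Consortium for Functional Glycomics database, restricted to those with a known protein sequence. Scores were averaged over arrays of the same protein sequence at different concentrations or buffers, and over linkers, and negative values can be taken as non-binding.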
# [2] = biological target: Fuc(a1-2)Gal(b1-4)Fuc(a1-3)]GlcNAc(b1-2)Man(a1-3)[Fuc(a1-2)Gal(b1-4)[Fuc(a1-3)]GlcNAc(b1-2)Man(a1-6)]Man(b1-4)GlcNAc(b1-4)GlcNAc
# Outline: as §1
# [3] = biological target: Fuc(a1-2)[Gal(a1-3)]Gal(b1-4)GlcNAc(b1-3)GalNAc
# Outline: as §1
# [4] = biological target: Fuc(a1-2)[GalNAc(a1-3)]Gal(b1-3)GalNAc(a1-3)[Fuc(a1-2)]Gal(b1-4)GlcNAc
# Outline: as §1
# [5] = biological target: Fuc(a1-2)[GalNAc(a1-3)]Gal(b1-4)GlcNAc(b1-3)Gal(b1-4)GlcNAc(b1-3)Gal(b1-4)GlcNAc
# Outline: as §1
# [6] = biological target: Fuc(a1-3)[Gal(b1-4)]GlcNAc(b1-2)Man
# Outline: as §1
# Gal(a1-3)Gal(b1-3)GlcNAc = biological target: Gal(a1-3)Gal(b1-3)GlcNAc
# Outline: as §1
# [7] = biological target: Gal(a1-3)Gal(b1-4)[Fuc(a1-3)]GlcNAc(b1-2)Man(a1-3)[Gal(a1-3)Gal(b1-4)[Fuc(a1-3)]GlcNAc(b1-2)Man(a1-6)]Man(b1-4)GlcNAc(b1-4)GlcNAc
# Outline: as §1
# [8] = biological target: Gal(b1-3)GalNAc(a1-3)[Fuc(a1-2)]Gal(b1-4)GlcNAc
# Outline: as §1
# [9] = biological target: Gal(b1-3)GlcNAc(b1-2)Man(a1-3)[Gal(b1-3)GlcNAc(b1-2)Man(a1-6)]Man(b1-4)GlcNAc(b1-4)[Fuc(a1-6)]GlcNAc
# Outline: as §1
# [10] = biological target: Gal(b1-3)GlcNAc(b1-3)Gal(b1-4)Glc
# Outline: as §1
# [11] = biological target: Gal(b1-3)GlcNAc(b1-3)Gal(b1-4)GlcNAc(b1-6)[Gal(b1-3)GlcNAc(b1-3)]Gal(b1-4)Glc
# Outline: as §1
# [12] = biological target: Gal(b1-3)GlcNAc(b1-3)Gal(b1-4)[Fuc(a1-3)]GlcNAc(b1-6)[Gal(b1-3)GlcNAc(b1-3)]Gal(b1-4)Glc
# Outline: as §1
# [13] = biological target: Gal(b1-3)[Fuc(a1-4)]GlcNAc(b1-2)Man
# Outline: as §1
# [14] = biological target: Gal(b1-4)GlcNAc(b1-2)Man(a1-3)Man(b1-4)GlcNAc(b1-4)GlcNAc
# Outline: as §1
# [15] = biological target: Gal(b1-4)GlcNAc(b1-2)Man(a1-3)[GlcNAc(b1-4)][Gal(b1-4)GlcNAc(b1-2)Man(a1-6)]Man(b1-4)GlcNAc(b1-4)GlcNAc
# Outline: as §1
# [16] = biological target: Gal(b1-4)GlcNAc(b1-3)Gal(b1-4)GlcNAc(b1-3)Gal(b1-4)GlcNAc(b1-3)Gal(b1-4)GlcNAc(b1-2)Man(a1-3)[Gal(b1-4)GlcNAc(b1-3)Gal(b1-4)GlcNAc(b1-3)Gal(b1-4)GlcNAc(b1-3)Gal(b1-4)GlcNAc(b1-2)Man(a1-6)]Man(b1-4)GlcNAc(b1-4)GlcNAc
# Outline: as §1
# Gal3S(b1-4)Glc6S = biological target: Gal3S(b1-4)Glc6S
# Outline: as §1
# [17] = biological target: Gal3S(b1-4)[Fuc(a1-3)]Glc6S
# Outline: as §1
# Gal3S6S(b1-4)GlcNAc6S = biological target: Gal3S6S(b1-4)GlcNAc6S
# Outline: as §1
# Gal6P(b1-4)GlcNAc = biological target: Gal6P(b1-4)GlcNAc
# Outline: as §1
# Gal6S(b1-3)GlcNAc6S = biological target: Gal6S(b1-3)GlcNAc6S
# Outline: as §1
# [18] = biological target: GalNAc(b1-3)Gal(a1-4)Gal(b1-4)GlcNAc
# Outline: as §1
# GalNAc(b1-4)Gal(b1-4)Glc = biological target: GalNAc(b1-4)Gal(b1-4)Glc
# Outline: as §1
# [19] = biological target: GlcNAc(a1-4)Gal(b1-4)GalNAc
# Outline: as §1
# [20] = biological target: GlcNAc(a1-4)Gal(b1-4)GlcNAc(b1-3)Gal(b1-4)GlcNAc
# Outline: as §1
# [21] = biological target: Man(a1-2)Man(a1-2)Man(a1-6)[Man(a1-3)]Man
# Outline: as §1
# Neu5Ac(a2-3)Gal = biological target: Neu5Ac(a2-3)Gal
# Outline: as §1
# [22] = biological target: Neu5Ac(a2-3)Gal(b1-3)GlcNAc(b1-2)Man(a1-3)[Neu5Ac(a2-3)Gal(b1-3)GlcNAc(b1-2)Man(a1-6)]Man(b1-4)GlcNAc(b1-4)GlcNAc
# Outline: as §1
# [23] = biological target: Neu5Ac(a2-3)Gal(b1-4)GlcNAc(b1-2)[Neu5Ac(a2-3)Gal(b1-4)GlcNAc(b1-4)]Man(a1-3)[GlcNAc(b1-4)][Neu5Ac(a2-3)Gal(b1-4)GlcNAc(b1-2)[Neu5Ac(a2-3)Gal(b1-4)GlcNAc(b1-6)]Man(a1-6)]Man(b1-4)GlcNAc(b1-4)GlcNAc
# Outline: as §1
# [24] = biological target: Neu5Ac(a2-3)Gal(b1-4)[Fuc(a1-3)]GlcNAc(b1-3)GalNAc
# Outline: as §1
# [25] = biological target: Neu5Ac(a2-3)Gal6S(b1-4)GlcNAc
# Outline: as §1
# [26] = biological target: Neu5Ac(a2-3)[GalNAc(b1-4)]Gal(b1-4)Glc
# Outline: as §1
# [27] = biological target: Neu5Ac(a2-6)Gal(b1-4)GlcNAc(b1-2)Man(a1-3)[GlcNAc(b1-2)Man(a1-6)]Man(b1-4)GlcNAc(b1-4)GlcNAc
# Outline: as §1
# [28] = biological target: Neu5Ac(a2-6)Gal(b1-4)GlcNAc(b1-2)Man(a1-6)[Gal(b1-4)GlcNAc(b1-2)Man(a1-3)]Man(b1-4)GlcNAc(b1-4)GlcNAc
# Outline: as §1
# [29] = biological target: Neu5Ac(a2-6)Gal(b1-4)GlcNAc(b1-3)Gal(b1-4)GlcNAc(b1-3)Gal(b1-4)GlcNAc(b1-2)Man(a1-3)[Neu5Ac(a2-6)Gal(b1-4)GlcNAc(b1-3)Gal(b1-4)GlcNAc(b1-3)Gal(b1-4)GlcNAc(b1-2)Man(a1-6)]GalNAc
# Outline: as §1
# [30] = biological target: Neu5Ac(a2-6)Gal(b1-4)GlcNAc(b1-6)[Gal(b1-3)GlcNAc(b1-3)]Gal(b1-4)Glc
# Outline: as §1
# [31] = biological target: Neu5Ac(b2-6)Gal(b1-4)GlcNAc
# Outline: as §1
# [32] = biological target: Neu5Gc(a2-3)Gal(b1-3)GlcNAc
# Outline: as §1
# Neu5Gc(a2-3)Gal(b1-4)Glc = biological target: Neu5Gc(a2-3)Gal(b1-4)Glc
# Outline: as §1
# [33] = biological target: Neu5Gc(a2-8)Neu5Ac(a2-3)Gal(b1-4)GlcNAc
# Outline: as §1
# [34] = biological target: Neu5Gc(a2-8)Neu5Gc(a2-3)Gal(b1-4)GlcNAc(b1-3)Gal(b1-4)GlcNAc
# Outline: as §1
binder,measurement,setting,value
B1,glycan array binding signal (z-score),[1],9.47
same,glycan array binding signal (z-score),[2],3.96
same,glycan array binding signal (z-score),[3],-0.063
same,glycan array binding signal (z-score),[4],-0.388
same,glycan array binding signal (z-score),[5],-0.74
same,glycan array binding signal (z-score),[6],0.349
same,glycan array binding signal (z-score),Gal(a1-3)Gal(b1-3)GlcNAc,3
same,glycan array binding signal (z-score),[7],6.06
same,glycan array binding signal (z-score),[8],-0.939
same,glycan array binding signal (z-score),[9],-0.411
same,glycan array binding signal (z-score),[10],0.433
same,glycan array binding signal (z-score),[11],-0.864
same,glycan array binding signal (z-score),[12],-0.993
same,glycan array binding signal (z-score),[13],3.5
same,glycan array binding signal (z-score),[14],-0.472
same,glycan array binding signal (z-score),[15],-0.464
same,glycan array binding signal (z-score),[16],-0.166
same,glycan array binding signal (z-score),Gal3S(b1-4)Glc6S,3.71
same,glycan array binding signal (z-score),[17],1.03
same,glycan array binding signal (z-score),Gal3S6S(b1-4)GlcNAc6S,4.08
same,glycan array binding signal (z-score),Gal6P(b1-4)GlcNAc,3.62
same,glycan array binding signal (z-score),Gal6S(b1-3)GlcNAc6S,3.2
same,glycan array binding signal (z-score),[18],0.28
same,glycan array binding signal (z-score),GalNAc(b1-4)Gal(b1-4)Glc,1.12
same,glycan array binding signal (z-score),[19],-0.598
same,glycan array binding signal (z-score),[20],-0.749
same,glycan array binding signal (z-score),[21],-0.215
same,glycan array binding signal (z-score),Neu5Ac(a2-3)Gal,0.604
same,glycan array binding signal (z-score),[22],3.51
same,glycan array binding signal (z-score),[23],-0.711
same,glycan array binding signal (z-score),[24],0.837
same,glycan array binding signal (z-score),[25],0.844
same,glycan array binding signal (z-score),[26],-0.342
same,glycan array binding signal (z-score),[27],-0.833
same,glycan array binding signal (z-score),[28],-0.707
same,glycan array binding signal (z-score),[29],4.45
same,glycan array binding signal (z-score),[30],-0.654
same,glycan array binding signal (z-score),[31],0.023
same,glycan array binding signal (z-score),[32],-0.366
same,glycan array binding signal (z-score),Neu5Gc(a2-3)Gal(b1-4)Glc,-0.112
same,glycan array binding signal (z-score),[33],-0.442
same,glycan array binding signal (z-score),[34],-0.34
